This is part of a sample that, as a whole, favours compounds with a hit. Of some 83,000 tested, about 20% had one in any assay.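 Plates (96-well) were seeded with cells, treated with compound at one concentration, and incubated for 48 hours before percent growth was determined.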 Calls of active or inactive are those of the source. How the source made its calls: active means growth percent below 10; inactive means the rest.
System: HT29 colon
Assay: NCI-60 one-dose screen, 48 h (100 = growth as untreated, 0 = no growth, -100 = all killed)
Conditions: 10 µM unless noted

Question: With `CC1(C)OC2COC3(C(=O)O)OC(C)(C)OC3C2O1` (stereo unspecified) as the compound, how does the growth read?
Answer: 99.8% (inactive)

Question: For `Cc1ccc(Cn2c(-c3cccs3)nc3ccccc32)cc1`, which growth is on record?
Answer: 92.7% (inactive)

Question: For `COc1cc2c(cc1OC)C1(C)N(CC2)C(=O)OC1(C)C` (stereo unspecified), which growth is on record?
Answer: 115% (inactive)

Question: How did the growth turn out when `Cc1cc(-c2ccccc2)c(C)n1Cc1ccc(Cl)cc1` was run?
Answer: 13.8% (inactive)

Question: Which growth does the source give for `CCN(Cc1ccccc1)c1ccc(SC#N)cc1` here?
Answer: 70.5% (inactive)

Question: Which growth does the source give for `O=C1Nc2ccc(Br)cc2C1=N/C=c1\[nH]c(=O)/c(=C/c2ccc(Cl)cc2)s1` here?
Answer: 97.9% (inactive)

Question: With `COc1ccc(-c2nc(-c3ccccc3)c(-c3ccccc3)n2C2CC2)cc1OC1CCCCC1` as the compound, how does the growth read?
Answer: 49.2% (inactive)

Question: `CC(=O)Nc1ccc(S(=O)(=O)N2C(=O)CCC2C(=O)Nc2ccccc2)cc1` (stereo unspecified) was tested. Which growth did it give?
Answer: 34% (inactive)

Question: Which growth does the source give for `COc1cc(CNC(=O)CCSc2nc3ccccc3c(=O)n2Cc2cc(OC)c(OC)c(OC)c2)cc(OC)c1OC` here?
Answer: 12.9% (inactive)

Question: How did the growth turn out when `O=C(CN1CCN(c2cc3c(cc2F)c(=O)c(C(=O)O)cn3C2CC2)CC1)Nc1ccc(C(=O)/C=C/c2ccccc2)cc1` was run?
Answer: 11.4% (inactive)

Question: With `CC(C)N(Cc1ccc(CN(C(=O)CCl)C(C)C)cc1)C(=O)CCl` as the compound, how does the growth read?
Answer: -49.7% (active)

Question: With `COc1ccc(/C=C/c2cc(N3CCOCC3)c3cc(F)c(F)cc3n2)cc1OC` as the compound, how does the growth read?
Answer: 38.9% (inactive)

Question: How did the growth turn out when `COc1cccc(-n2cc(-c3nc(Cl)c4ccccc4n3)nn2)c1` was run?
Answer: 53.1% (inactive)

Question: With `CCNC(=O)C1CCCN1C(=O)C(CCCN=C(N)N)NC(=O)C(CC(C)C)NC(=O)C(CC(C)C)NC(=O)C(Cc1ccc(O)cc1)NC(=O)C(CO)NC(=O)C(Cc1c[nH]c2ccccc12)NC(=O)C(Cc1cnc[nH]1)NC(=O)C1CCC(=O)N1` (stereo unspecified) as the compound, how does the growth read?
Answer: 97.4% (inactive)

Question: `Nc1c(C(=O)Nc2cccc(Cl)c2Cl)sc2nc3c(cc12)C(=O)CCC3` was tested. Which growth did it give?
Answer: 85.5% (inactive)

Question: `COc1cc(C2C=C(C)N=C3SC(C)=NN32)cc(OC)c1OC` (stereo unspecified) was tested. Which growth did it give?
Answer: 102% (inactive)

Question: With `Nc1c(C(=O)Nc2cccc(C(F)(F)F)c2)sc2nc3c(cc12)CCCCCC3` as the compound, how does the growth read?
Answer: 0.128% (active)

Question: For `O=Nc1c(-c2c(O)[nH]c3ccc([N+](=O)[O-])cc23)[nH]c2ccc(O)cc12`, which growth is on record?
Answer: 69.2% (inactive)

Question: How did the growth turn out when `c1cc(-c2ccc3c(c2)OCO3)n2nccc2n1` was run?
Answer: 103% (inactive)

Question: For `Nc1c(C(=O)Nc2cccc([N+](=O)[O-])c2)sc2nc3c(cc12)C(O)CCC3` (stereo unspecified), which growth is on record?
Answer: 17.4% (inactive)

Question: With `CCn1cc(C(=O)O)c(=O)c2cc(F)c(N3CCN(S(=O)(=O)c4ccc(Cl)cc4Cl)CC3)cc21` as the compound, how does the growth read?
Answer: 1.87% (active)

Question: `CN1C(=O)[C@H]2c3c1cccc3[C@@]13NC(=O)O[C@H]1[C@H](CCC3(C)C)C2(C)C` was tested. Which growth did it give?
Answer: 100% (inactive)

Question: Which growth does the source give for `CN1CCN(c2ccc3cc(-c4nc5ccccc5[nH]4)c(=O)oc3c2)CC1` here?
Answer: 108% (inactive)

Question: With `Cc1ccc(Cn2c(-c3nonc3N)nc3ccccc32)cc1` as the compound, how does the growth read?
Answer: 46.3% (inactive)

Question: With `CCc1cccc(C)c1NC(=O)c1sc2nc3c(cc2c1N)C(=O)CCC3` as the compound, how does the growth read?
Answer: 6.1% (active)

Question: For `COc1cc(-c2cc(/C=C3\CCCCC3=O)[nH]n2)cc(OC)c1OC`, which growth is on record?
Answer: 100% (inactive)

Question: `FC(F)(F)c1cccc(-n2nnc3cnc(Nc4ccc(N5CCCCC5)cc4)nc32)c1` was tested. Which growth did it give?
Answer: 74.3% (inactive)

Question: `Cc1ccc(OCCn2c(C)nn(-c3ccc(Cl)cc3)c2=O)cc1` was tested. Which growth did it give?
Answer: 119% (inactive)

Question: Which growth does the source give for `CN1CCN(CCCOc2ccc3nc(Nc4ccc(C(F)(F)F)c(Cl)c4)ccc3c2)CC1` here?
Answer: -67.2% (active)

Question: For `COc1cc(Cn2c(SCC(=O)Nc3cc(OC)c(OC)c(OC)c3)nc3ccccc3c2=O)cc(OC)c1OC`, which growth is on record?
Answer: 99.5% (inactive)

Question: `c1ccc(CCn2nnc3c(Nc4ccc(N5CCOCC5)cc4)ncnc32)cc1` was tested. Which growth did it give?
Answer: 81.3% (inactive)

Question: With `CCCC1OC(c2ccc(C(C)C)cc2)OCC1CC` (stereo unspecified) as the compound, how does the growth read?
Answer: 97% (inactive)

Question: Which growth does the source give for `Oc1ccc(N=Cc2ccccc2)cc1` here?
Answer: 105% (inactive)

Question: For `COc1cccc(NC(=O)c2sc3nc4c(cc3c2N)CCCC4)c1`, which growth is on record?
Answer: 41.5% (inactive)

Question: With `Cn1cc(C=O)c2ccccc21` as the compound, how does the growth read?
Answer: 100% (inactive)

Question: With `O=C1CCCCN1CCCCC#Cc1ccccc1C#Cc1ccc([N+](=O)[O-])cc1` as the compound, how does the growth read?
Answer: 28.4% (inactive)

Question: `O=C(c1ccncc1)N1N=C(c2ccc(Cl)cc2)CC1c1c[nH]c2ccccc12` (stereo unspecified) was tested. Which growth did it give?
Answer: 101% (inactive)

Question: For `Cc1cc2c(c(=O)o1)C(c1ccc(OC(=O)N3CCOCC3)cc1)C(C#N)=C(N)O2` (stereo unspecified), which growth is on record?
Answer: 104% (inactive)

System: SNB-75 CNS
Assay: as above
Conditions: 10 µM unless noted

Question: Which growth does the source give for `CC1(C)OC2COC3(C(=O)O)OC(C)(C)OC3C2O1` (stereo unspecified) here?
Answer: 87.2% (inactive)

Question: How did the growth turn out when `Cc1ccc(Cn2c(-c3cccs3)nc3ccccc32)cc1` was run?
Answer: 62.2% (inactive)

Question: `COc1cc2c(cc1OC)C1(C)N(CC2)C(=O)OC1(C)C` (stereo unspecified) was tested. Which growth did it give?
Answer: 76.5% (inactive)

Question: For `Cc1cc(-c2ccccc2)c(C)n1Cc1ccc(Cl)cc1`, which growth is on record?
Answer: 38.5% (inactive)

Question: How did the growth turn out when `CCN(Cc1ccccc1)c1ccc(SC#N)cc1` was run?
Answer: 83.1% (inactive)

Question: Which growth does the source give for `O=C1Nc2ccc(Br)cc2C1=N/C=c1\[nH]c(=O)/c(=C/c2ccc(Cl)cc2)s1` here?
Answer: 93.9% (inactive)

Question: With `COc1ccc(-c2nc(-c3ccccc3)c(-c3ccccc3)n2C2CC2)cc1OC1CCCCC1` as the compound, how does the growth read?
Answer: 56.3% (inactive)

Question: `CC(=O)Nc1ccc(S(=O)(=O)N2C(=O)CCC2C(=O)Nc2ccccc2)cc1` (stereo unspecified) was tested. Which growth did it give?
Answer: 28.9% (inactive)

Question: With `COc1cc(CNC(=O)CCSc2nc3ccccc3c(=O)n2Cc2cc(OC)c(OC)c(OC)c2)cc(OC)c1OC` as the compound, how does the growth read?
Answer: 17.9% (inactive)

Question: How did the growth turn out when `O=C(CN1CCN(c2cc3c(cc2F)c(=O)c(C(=O)O)cn3C2CC2)CC1)Nc1ccc(C(=O)/C=C/c2ccccc2)cc1` was run?
Answer: 61.8% (inactive)

Question: `CC(C)N(Cc1ccc(CN(C(=O)CCl)C(C)C)cc1)C(=O)CCl` was tested. Which growth did it give?
Answer: -60.5% (active)

Question: How did the growth turn out when `COc1ccc(/C=C/c2cc(N3CCOCC3)c3cc(F)c(F)cc3n2)cc1OC` was run?
Answer: 48% (inactive)

Question: For `COc1cccc(-n2cc(-c3nc(Cl)c4ccccc4n3)nn2)c1`, which growth is on record?
Answer: 72.3% (inactive)

Question: How did the growth turn out when `CCNC(=O)C1CCCN1C(=O)C(CCCN=C(N)N)NC(=O)C(CC(C)C)NC(=O)C(CC(C)C)NC(=O)C(Cc1ccc(O)cc1)NC(=O)C(CO)NC(=O)C(Cc1c[nH]c2ccccc12)NC(=O)C(Cc1cnc[nH]1)NC(=O)C1CCC(=O)N1` (stereo unspecified) was run?
Answer: 90.3% (inactive)

Question: `Nc1c(C(=O)Nc2cccc(Cl)c2Cl)sc2nc3c(cc12)C(=O)CCC3` was tested. Which growth did it give?
Answer: 54.7% (inactive)

Question: For `COc1cc(C2C=C(C)N=C3SC(C)=NN32)cc(OC)c1OC` (stereo unspecified), which growth is on record?
Answer: 82.5% (inactive)

Question: Which growth does the source give for `Nc1c(C(=O)Nc2cccc(C(F)(F)F)c2)sc2nc3c(cc12)CCCCCC3` here?
Answer: -34% (active)

Question: For `O=Nc1c(-c2c(O)[nH]c3ccc([N+](=O)[O-])cc23)[nH]c2ccc(O)cc12`, which growth is on record?
Answer: -28.1% (active)

Question: For `c1cc(-c2ccc3c(c2)OCO3)n2nccc2n1`, which growth is on record?
Answer: 84.5% (inactive)

Question: With `Nc1c(C(=O)Nc2cccc([N+](=O)[O-])c2)sc2nc3c(cc12)C(O)CCC3` (stereo unspecified) as the compound, how does the growth read?
Answer: 16.9% (inactive)

Question: Which growth does the source give for `CCn1cc(C(=O)O)c(=O)c2cc(F)c(N3CCN(S(=O)(=O)c4ccc(Cl)cc4Cl)CC3)cc21` here?
Answer: 74.8% (inactive)

Question: With `CN1C(=O)[C@H]2c3c1cccc3[C@@]13NC(=O)O[C@H]1[C@H](CCC3(C)C)C2(C)C` as the compound, how does the growth read?
Answer: 81.1% (inactive)

Question: Which growth does the source give for `CN1CCN(c2ccc3cc(-c4nc5ccccc5[nH]4)c(=O)oc3c2)CC1` here?
Answer: 91.8% (inactive)

Question: For `Cc1ccc(Cn2c(-c3nonc3N)nc3ccccc32)cc1`, which growth is on record?
Answer: 57.4% (inactive)

Question: `CCc1cccc(C)c1NC(=O)c1sc2nc3c(cc2c1N)C(=O)CCC3` was tested. Which growth did it give?
Answer: -2.83% (active)

Question: Which growth does the source give for `COc1cc(-c2cc(/C=C3\CCCCC3=O)[nH]n2)cc(OC)c1OC` here?
Answer: 85.8% (inactive)

Question: Which growth does the source give for `FC(F)(F)c1cccc(-n2nnc3cnc(Nc4ccc(N5CCCCC5)cc4)nc32)c1` here?
Answer: 65.7% (inactive)

Question: Which growth does the source give for `Cc1ccc(OCCn2c(C)nn(-c3ccc(Cl)cc3)c2=O)cc1` here?
Answer: 82.6% (inactive)

Question: How did the growth turn out when `CN1CCN(CCCOc2ccc3nc(Nc4ccc(C(F)(F)F)c(Cl)c4)ccc3c2)CC1` was run?
Answer: 4.61% (active)

Question: How did the growth turn out when `COc1cc(Cn2c(SCC(=O)Nc3cc(OC)c(OC)c(OC)c3)nc3ccccc3c2=O)cc(OC)c1OC` was run?
Answer: -13.7% (active)

Question: Which growth does the source give for `c1ccc(CCn2nnc3c(Nc4ccc(N5CCOCC5)cc4)ncnc32)cc1` here?
Answer: 84.8% (inactive)

Question: For `CCCC1OC(c2ccc(C(C)C)cc2)OCC1CC` (stereo unspecified), which growth is on record?
Answer: 87.6% (inactive)

Question: Which growth does the source give for `Oc1ccc(N=Cc2ccccc2)cc1` here?
Answer: 105% (inactive)

Question: For `COc1cccc(NC(=O)c2sc3nc4c(cc3c2N)CCCC4)c1`, which growth is on record?
Answer: 18.2% (inactive)

Question: Which growth does the source give for `Cn1cc(C=O)c2ccccc21` here?
Answer: 80% (inactive)

Question: Which growth does the source give for `O=C1CCCCN1CCCCC#Cc1ccccc1C#Cc1ccc([N+](=O)[O-])cc1` here?
Answer: 66.1% (inactive)

Question: How did the growth turn out when `O=C(c1ccncc1)N1N=C(c2ccc(Cl)cc2)CC1c1c[nH]c2ccccc12` (stereo unspecified) was run?
Answer: 82.4% (inactive)

Question: With `Cc1cc2c(c(=O)o1)C(c1ccc(OC(=O)N3CCOCC3)cc1)C(C#N)=C(N)O2` (stereo unspecified) as the compound, how does the growth read?
Answer: 95.6% (inactive)
